Sampled rows, rich in hits. Any-hit rate of the full collection: about 0.81%.
TRHR PAM: TRH receptor (human) allosteric enhancement. hit rate 0.66% among 360,000. TRHR cells, fluo-8 calcium fluorescence, EC20 TRH enhancement. AID 493056. enhancement, % at 2 µM; in the data active means enhancement above about 30%; further: 0% is about no effect
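Enhancer read-out: after compound pinning and an initial kinetic agonist-mode read, an EC20 of TRH (10 nM final) was injected and fluo-8 calcium signal (Ex 480/Em 530) followed at 1 s/cycle for 100 cycles in TRHR-expressing cells.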
TRHR ag: agonists of human TRH receptor | TRHR cells, calcium flux fluo-8, FDSS agonist mode | activation, % at 2 µM | hit rate 0.18% among 360,000 | P34981; in the data active means activation above about 30%; further: 0% is about no effect
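Read-out: compound-evoked intracellular calcium rise in TRHR cells, fluo-8 dye, kinetic FDSS fluorescence at 1 s/cycle following a 10-cycle baseline. Cells cultured overnight before dye loading (30 min–1.5 h, RT).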
TRPML1 ag: agonists of human TRPML1 channel; activation, % (no concentration beside the values); hit rate 0.12% among 410,000; Q9GZU1; AID 624414; TRPML1-expressing cells, Ca2+ dye fluorescence, FDSS; in the data active means activation above about 50%; inconclusive means mostly about 30% to 49%; further: 0% is about no effect
Target sequence (Q9GZU1 whole entry, looked up): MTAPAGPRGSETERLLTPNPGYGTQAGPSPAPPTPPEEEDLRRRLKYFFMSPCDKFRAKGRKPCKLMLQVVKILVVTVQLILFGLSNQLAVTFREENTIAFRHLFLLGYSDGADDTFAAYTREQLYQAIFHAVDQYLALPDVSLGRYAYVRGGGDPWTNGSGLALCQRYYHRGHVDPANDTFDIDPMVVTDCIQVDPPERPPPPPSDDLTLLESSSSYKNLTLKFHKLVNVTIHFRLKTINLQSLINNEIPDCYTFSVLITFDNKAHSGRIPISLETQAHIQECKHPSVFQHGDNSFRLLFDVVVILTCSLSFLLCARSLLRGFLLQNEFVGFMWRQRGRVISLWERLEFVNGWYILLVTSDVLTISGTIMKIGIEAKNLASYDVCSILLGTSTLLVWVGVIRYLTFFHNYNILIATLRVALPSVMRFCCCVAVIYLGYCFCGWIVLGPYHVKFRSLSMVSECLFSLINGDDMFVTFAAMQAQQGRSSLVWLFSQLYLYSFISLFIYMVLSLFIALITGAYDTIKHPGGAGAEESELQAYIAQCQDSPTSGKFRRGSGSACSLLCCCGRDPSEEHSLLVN
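In this qHTS format, compounds were pin-transferred onto Ca8-dye-loaded TRPML1-DL cells induced with Tet overnight, and intracellular Ca2+ fluorescence was recorded kinetically for 110 s after a 10 s baseline. A subsequent 4uM final 54-4 (EC80) addition followed by a second 110 s read served as the antagonist phase.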
TSG101-PTAP inh: blocks PTAP/TSG101 interaction to inhibit HIV-1 budding; Q99816; 340,000 tested, under 10 active; Potency, µM (titrated, usually from 115 µM), for inactives: at the highest dose activity change, negative = inhibition, most hits filed as inhibitors; Fluorescence polarization, FITC-PTAP peptide / Tsg101 binding; active means well fitted inhibition curve with a large enough effect in the main read-out, with a control signal flat, not every such curve was filed as active; inconclusive means small, poorly fitted or top-dose-only effect, or effect the other way, or a change in a side signal; inactive means no such curve, though single readings can be large or run the other way; further: potency means the concentration at half of the fitted maximal effect; % of control where 0% means no effect
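Fluorescence anisotropy tracks displacement of a FITC-tagged PTAP peptide (50 nM) from the Tsg101 binding domain (10 uM), following a 20 min room-temperature incubation at pH 7.5.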
TRPML1 inh: human mucolipin-1 channel inhibition. Q9GZU1. TRPML1-inducible cells, Ca2+ dye fluorescence, FDSS; active compounds read low; inhibition of EC80 agonist-evoked calcium signal. activity change, negative = inhibition, % (concentration not given with the values). hit rate 0.02% among 390,000. AID 624415; in the data active means activity change below about -50%; inconclusive means between about -30% and that limit;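 further: stimulus is agonist 54-4 at its EC80 concentration; on the % scale 0 is the no-effect control and ±100 the full control effect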
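Calcium fluorescence in TRPML1-DL cells induced overnight with Tet: a 110 s read after compound pin addition, then a 110 s antagonist read after challenge with 54-4 at 4 uM final (EC80).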
* marks the source's active call; other numbers are inactive results; ? = inconclusive; · = no result shown; ! = a repeat was not active.

SMILES | TRHR PAM | TRHR ag | TRPML1 ag | TSG101-PTAP inh | TRPML1 inh
CC(C)NC(=O)COC(=O)c1ccccc1OCC(=O)Nc1ccc(Br)cc1 | · | · | -0.2 | · | ·
O=C1CC(c2nc3ccccc3[nH]2)CN1c1ccccc1 (configuration not stated) | 31.2* | -0.8 | -0.4 | -2.2% | 17.0
CCn1cc(C(=O)OCC(=O)N(C)C2CCS(=O)(=O)C2)c(=O)c2ccc(C)nc21 (configuration not stated) | 31.1* | 0.1 | -0.2 | -4.0% | 13.9
CC[N+]1(CC(=O)c2ccc(Br)cc2)CCCCC1 | · | · | 0.0 | · | ·
Cc1ccc(C)c(NC(=O)CN(C)C(=O)c2ccc(-c3cccc(C(F)(F)F)c3)o2)c1 | 37.4* | 0.0 | -0.2 | 0.3% | -4.4
CCN(CC)C(=O)N1CCN(/[N+]([O-])=N/Oc2ccc([N+](=O)[O-])cc2[N+](=O)[O-])CC1 | · | · | 2.1 | · | 21.5
O=C(O)c1cccc(-c2ccc(/C=N/Nc3ccc([N+](=O)[O-])cc3)o2)c1 | 14.1 | 70.2* | ? | 20.3% | -2.7
c1ccc2c(N=NN3CCCCC3)ccnc2c1 | · | · | 0.9 | · | ·
O=C(Nc1ccc(Br)cc1)c1ccc2ncsc2c1 | 7.6 | -0.3 | -0.3 | -1.6% | 11.3
S=C1NCN(Cc2ccco2)CN1 | 40.7* | -0.2 | 0.0 | -9.6% | -4.8
O=C1c2ccccc2C(=O)N1C1CCCCC1 | 5.1 | 0.5 | 0.6 | 0.2% | -0.9
Cc1nnc(SCC(=O)N2CCN(c3ccccc3)CC2)n(N)c1=O | 38.0* | 0.4 | -0.3 | -0.4% | 5.8
Cc1cc(C)cc(C(=O)n2nc(C)c(S(=O)(=O)N3CCCCCC3)c2C)c1 | 6.9 | -0.1 | 1.1 | · | -9.0
O=C(c1cccc(F)c1)N1CCCc2ccccc21 | -14.8 | -0.7 | 0.1 | -5.8% | -1.4
C/C=C(\NNC(C)=O)c1ccc(O)cc1 | · | · | -1.3 | · | ·
O=C(Cc1ccc(F)cc1)NO | · | · | -0.5 | · | ·
Cc1cccc(CC(=O)NC2CCN(C)CC2)c1 | 40.3* | 0.2 | 0.1 | -0.7% | -8.0
NS(=O)(=O)c1ccc(CCNC(=O)C2CCCN2S(=O)(=O)c2cccc3nsnc23)cc1 (configuration not stated) | 32.4* | 0.0 | -0.3 | 0.2% | -29.8
Oc1ccccc1-c1nc(NC2CCCC2)c2ccccc2n1 | 31.0* | -0.7 | · | 1.8% | ·
CCOC(=O)c1cc2n(c1/N=C/N(C)C)-c1ccccc1C2=O | -2.3 | 84.5* | ? | ? | -22.3
Cc1ccc(OCC(=O)N(Cc2ccccc2)C(C)C)c([N+](=O)[O-])n1 | -0.3 | -0.8 | -0.9 | 0.5% | 0.1
CCC1(C)CC(=O)c2c(ccc3oc(C(=O)NCc4ccccc4)c(C)c23)O1 (configuration not stated) | 6.5 | 1.2 | 50.4* | · | -15.8
CNC(=O)c1c(NC(=O)c2ccc(S(=O)(=O)N(C)c3ccccc3)cc2)sc2c1CCN(C(C)C)C2 | 3.5 | 61.6* | 7.3 | ? | 3.2
COc1ccc(S(=O)(=O)N2CCC(c3nc4ccccc4[nH]3)CC2)cc1 | 39.3* | -0.4 | 1.3 | -3.2% | -2.0
COC(=O)C1=C(C)N(C2CCCCC2)C(=O)/C1=C\c1cccs1 | 39.7* | -0.4 | 0.3 | -6.1% | 1.8
SMILES | TRHR PAM | TRHR ag | TRPML1 ag | TSG101-PTAP inh | TRPML1 inh
O=C1c2ccccc2-c2onc3ccc(Oc4ccccc4)c1c23 | 32.0* | 2.0 | 5.5 | ? | -2.9
O=C(C[N+]12CN3CN(CN(C3)C1)C2)c1ccc(Br)cc1 | · | · | -0.2 | · | ·
COC(=O)c1cc2c(=O)c3ccccc3oc2nc1C | -3.2 | 1.1 | -0.9 | 0.1% | 1.0
COc1cccc(/C=N/NC(=O)CC(=O)NCCc2ccccc2)c1OC | 33.1* | -0.5 | 0.0 | -2.2% | 10.4
COc1ccc(C(=O)Nc2ccc(NC(=O)c3ccco3)cc2)cc1 | 39.4* | -2.2 | -0.5 | -4.5% | -0.8
CCCCCCCC(O)CC(CC1CCCCC1)C(=O)NN (configuration not stated) | 32.9* | 0.0 | -0.3 | -4.1% | -12.3
CCNC(=O)NC(=O)CN(C)c1ccccc1 | 34.2* | -0.3 | 0.1 | -0.3% | -2.8
CN(C)c1ccc(C(C(=O)NCC2CCCO2)N(C(=O)c2snc(C(N)=O)c2N)c2ccccc2)cc1 (configuration not stated) | 7.3 | 0.0 | 0.0 | -1.1% | -7.1
Cc1oc(-c2ccccc2)nc1Cn1c(=O)cc(-c2ccccc2)c2c(C)nn(C)c21 | 1.0 | -0.5 | 0.7 | · | 3.9
Fc1ccccc1-c1nc(NC2CCCC2)c2ccccc2n1 | 7.7 | -1.0 | 1.0 | -0.4% | 31.4
O=C1NC(c2cccc(Cl)c2)Oc2ccccc21 (configuration not stated) | 31.9* | -0.1 | 0.4 | -2.9% | -6.6
COc1cc(OC)c(NC(=O)CCNC(=O)Cn2cnc3ccccc3c2=O)cc1Cl | 27.7 | -0.6 | -0.8 | -1.9% | 4.4
C=C(C)[C@@H]1C2=CC(C(=O)OC)=C(C[C@@H](C(=C)C)[C@H]3O[C@H]3C3=C[C@H]1OC3=O)O2 | · | · | 1.9 | · | ·
CCCCC(CC(O)COCC(C)C)C(=O)NN (configuration not stated) | 1.8 | 0.2 | 0.0 | -3.4% | -1.5
CCCn1c(=O)c(F)cn(Cc2ccc(OC)c([N+](=O)[O-])c2)c1=O | · | · | -0.6 | -2.7% | 40.3
Clc1ccc(CSc2nnc(-c3ccncc3)s2)cc1 | -5.1 | -1.8 | 2.4 | 0.2% | 36.8
CNc1ccc(/C=C2\C=Cc3ccccc32)cc1I | · | · | -0.4 | · | ·
CC1Nc2ccccc2C(=O)N1NS(C)(=O)=O (configuration not stated) | 33.4* | 0.3 | -0.5 | -8.7% | 3.5
Clc1ccc(OCCN2CCOCC2)cc1 | 36.0* | -0.5 | 0.1 | -4.8% | -3.4
CCCCCCCCCC[n+]1cc(Br)cc(Br)c1 | · | · | -0.3 | · | ·
C=CCC1=C/C(=C\c2c(N)n3nc(CC(=O)N4CCCC4)sc3nc2=O)C=C(OC)C1=O | 7.0 | 186.7* | 68.3* | -8.0% | -10.1
COc1ccc(C(CC(=O)O)c2ccc3c(c2)OCO3)cc1 (configuration not stated) | -1.3 | -0.1 | -0.5 | -2.0% | 15.2
O=C(Nc1nnc(-c2ccc(Cl)cc2)o1)c1nc2ccccc2s1 | 3.6 | 21.6 | 86.7* | -3.2% | -15.6
O=C(O)c1ccc2nc(-c3cc4cccc(O)c4oc3=O)[nH]c2c1 | 8.5 | 0.4 | 0.8 | · | -1.1
O=C(NCc1ccco1)c1ccc2snnc2c1 | 31.8* | 0.1 | -0.2 | -0.2% | -2.8
Cc1ccc(C(=O)NC2CCCC2)s1 | 32.4* | -0.1 | 0.0 | -3.8% | 9.7
CC(C)CC(NC(=O)c1cccc(Cl)c1)C(=O)O (configuration not stated) | 8.1 | 0.8 | -0.3 | 0.3% | -1.6
COc1ccc(CNC(C)C2COc3ccccc3O2)c(OC)c1 (configuration not stated) | 0.2 | 0.3 | -0.9 | -5.7% | -4.0

Assay outcomes as filed in PubChem.
